From PubChem BioAssay AID1117283 (Broad Institute, 2014) come the findings set out here.

SMILES strings stand for the structures. Entries with a potency or affinity are not part of this list. Calls of active or inactive are those of the source.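 Rule for the calls: active = fluorescent signal decreased by at least 40%; inconclusive = no clear call, values can overlap the other calls; inactive = the rest, including activity opposite to the expected direction.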

The nature of this test: inhibition of fibronectin matrix deposition – AH1F cells, Alexa488-fibronectin fluorescence, cherry-pick, set 2, dose response (AID 1117283).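 Note: AH1F fibroblasts given Alexa488-labelled fibronectin at 24 nM final.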 As to conditions: AH1F fibroblasts, overnight; series mostly up to 35 µM; activity change, negative = inhibition: at the top concentration.
With `CC(C)C(=O)Nc1ccc2c(c1)C(=O)N(C)[C@@H]1CC[C@H](CC(=O)O)O[C@@H]1CO2`, the “activity change, negative = inhibition” value was 7.63% (inactive).
On to `CO[C@@H]1CN(C)C(=O)c2cc(NC(=O)Nc3cc(Cl)cc(Cl)c3)ccc2OC[C@@H](C)NC[C@@H]1C`, for which the “activity change, negative = inhibition” value is 7.38% (inactive).
On to `CCOc1ccccc1NC(=O)c1c(NC(=O)CCC(=O)O)sc2c1CCCCC2`, for which the “activity change, negative = inhibition” value is 5.99% (inactive).
Under `Cc1ccc(S(=O)(=O)N2CC[C@H]3[C@H](CO)Nc4ccc(-c5cccc(C(=O)N(C)C)c5)cc4[C@H]32)cc1` stands 3.11% (inactive); under `N#C[C@H]1[C@H](c2ccccc2C2=CCCCC2)[C@H](CO)N1S(=O)(=O)c1ccccc1`, -0.083% (inactive); under `COc1cccc(-c2ccc3c(c2)[C@H]2[C@H](CCN2S(=O)(=O)c2cccc(OC)c2)[C@@H](CO)N3)c1`, -7.16% (inactive).
For the compound `Cc1ccc(S(=O)(=O)N2CC3(C)CN(S(=O)(=O)c4ccc(C)cc4)CC(C)(C2)C3=O)cc1`, the “activity change, negative = inhibition” value is -0.415% (inactive).
Take `C[C@@H]1CN([C@@H](C)CO)C(=O)c2cc(NC(=O)CCCN(C)C)ccc2O[C@H]1CN(C)Cc1ccc(-c2ccccc2)cc1`: the “activity change, negative = inhibition” value was 2.11% (inactive).
For `O=C(Nc1ccc(Cl)cc1)N1C[C@H]2[C@@H](c3ccccc31)[C@H](CO)N2CC1CCCC1`, the “activity change, negative = inhibition” value is 0.835% (inactive).
Under `CN1c2ccc(-c3ccccc3)cc2[C@@H]2[C@@H](CCN2C(=O)CN2CCOCC2)[C@H]1CO` stands 3.99% [at 30 µM] (inactive); under `COCC(=O)Nc1ccc2c(c1)C(=O)N(C)[C@@H]1CC[C@@H](CC(=O)NCc3ccccc3Cl)O[C@@H]1CO2`, -3.34% (inactive); under `O=C(Nc1ccccc1F)N1C[C@@H]2[C@H](c3ccccc31)[C@H](CO)N2C(=O)C1CC1`, 2.39% (inactive).
As for `C[C@H](CO)N1C[C@H](C)[C@@H](CN(C)C(=O)Nc2cccc3ccccc23)Oc2c(NC(=O)Nc3ccc(C(F)(F)F)cc3)cccc2C1=O`, the “activity change, negative = inhibition” value was 3.45% (inactive).
As for `CO[C@@H]1CN(C)C(=O)c2cc(NC(=O)Nc3cc(Cl)cc(Cl)c3)ccc2OC[C@H](C)NC[C@H]1C`, the “activity change, negative = inhibition” value is 25.1% (inactive).
On to `CO[C@H]1CN(C)C(=O)c2ccc(NC(=O)c3ccc(-c4ccccc4)cc3)cc2OC[C@@H](C)NC[C@@H]1C`, for which the “activity change, negative = inhibition” value was -7.14% (inactive).
In the case of `Cc1ccc(S(=O)(=O)N2CC[C@@H]3[C@H]2c2cc(-c4cccc(C(=O)N(C)C)c4)ccc2N[C@@H]3CO)cc1`, the “activity change, negative = inhibition” value is 1.91% (inactive).
`CCCc1cc(C(=O)OC)c(NC(=O)CCC(=O)O)s1`: the “activity change, negative = inhibition” value was 8.2% (inactive).
With `CCOC(=O)C1=C(C)Nc2nc3ccccc3n2C1c1ccncc1` (configuration not stated), the “activity change, negative = inhibition” value is -4.18% (inactive).
For the compound `COC(=O)c1c(NC(=O)CN2CCN(c3ccccc3Cl)CC2)sc(C)c1C`, the “activity change, negative = inhibition” value is 3.46% (inactive).
With `O=C(c1cccnc1)N1C[C@H]2[C@@H](c3ccccc31)[C@H](CO)N2CC1CCCC1`, the “activity change, negative = inhibition” value was 8.16% (inactive).
Turning to `Cn1cnc(S(=O)(=O)N2CCN(c3ccccc3)CC2)c1`, the “activity change, negative = inhibition” value was -6.26% (inactive).
As for `C[C@@H]1CN([C@@H](C)CO)C(=O)c2cc(-c3ccccc3)cnc2O[C@@H]1CN(C)Cc1ccccc1`, the “activity change, negative = inhibition” value was 7.12% (inactive).
Take `O=C(NCc1ccccc1)c1ccc(-c2cn[nH]c2)c2ccoc12`: the “activity change, negative = inhibition” value was 2.33% (inactive).
`C[C@@H]1CN([C@H](C)CO)C(=O)c2cccc(NC(=O)Nc3ccc(C(F)(F)F)cc3)c2O[C@H]1CN(C)C(=O)Nc1cccc2ccccc12`: the “activity change, negative = inhibition” value is 6.53% (inactive).
In the case of `CO[C@H]1CN(C)C(=O)c2ccc(NC(=O)Nc3ccc(Cl)c(Cl)c3)cc2OC[C@H](C)NC[C@@H]1C`, the “activity change, negative = inhibition” value was -11% (inactive).
Under `COCC(=O)Nc1ccc2c(c1)C(=O)N(C)[C@@H]1CC[C@H](CC(=O)NCc3ccccc3Cl)O[C@@H]1CO2` stands -0.399% (inactive); under `C[C@@H]1CN([C@@H](C)CO)C(=O)c2cc(-c3ccncc3)cnc2O[C@@H]1CN(C)C(=O)Cc1cccnc1`, 0.086% (inactive).
Take `O=C(Nc1nc(-c2ccncc2)cs1)C1COc2ccccc2O1` (configuration not stated): the “activity change, negative = inhibition” value was 3.61% (inactive).
On to `C[C@H]1CN([C@@H](C)CO)C(=O)c2cc(NC(=O)CCCN(C)C)ccc2O[C@H]1CN(C)Cc1ccc(-c2ccccc2)cc1`, for which the “activity change, negative = inhibition” value was -0.102% (inactive).
Under `C[C@H]1CN([C@@H](C)CO)C(=O)c2cc(-c3ccccc3)cnc2O[C@@H]1CN(C)C(=O)c1cccc(F)c1` stands -6.59% (inactive); under `C[C@@H]1CN([C@@H](C)CO)C(=O)c2cc(-c3ccccc3)cnc2O[C@H]1CN(C)Cc1ccccc1`, 6.85% (inactive).
As for `Cc1ccc(-c2nc3ncccc3o2)cc1NC(=O)c1ccco1`, the figure is 7.73% (inactive).
Take `C[C@@H]1CN([C@H](C)CO)C(=O)c2cc(NC(=O)C3CCCCC3)ccc2O[C@H]1CN(C)Cc1ccc(-c2ccccc2)cc1`: the “activity change, negative = inhibition” value is -2.89% (inactive).
Regarding `COc1ccc(S(=O)(=O)N2CCCCC2c2cc(C(=O)Nc3ccc4c(c3)OCO4)no2)cc1` (configuration not stated), the “activity change, negative = inhibition” value was 1.69% (inactive).
Turning to `C[C@H](O)C#Cc1ccc2c(c1)O[C@H](CN(C)C)[C@@H](C)CN([C@H](C)CO)S2(=O)=O`, the “activity change, negative = inhibition” value is -7.32% (inactive).
As for `N#Cc1ccc(-c2ccc3c(c2)[C@H]2[C@H](CCN2S(=O)(=O)c2cccc(F)c2)[C@H](CO)N3)cc1`, the figure is 22.5% (inactive); as for `CO[C@@H]1CN(C)C(=O)c2ccc(NC(=O)c3ccc(-c4ccccc4)cc3)cc2OC[C@H](C)NC[C@@H]1C`, -8.9% (inactive).
